H9c2 protect = protects H9c2 cardiomyocytes from peroxide injury; 360,000 compounds, 0.63% hits; H2O2 injury protection, ATPLite, 2 h; protection from H2O2 cell death, % at 20 µM; AID 588492;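 active means compounds giving at least 50% protection of heart cells from peroxide-induced death in the single-dose screen, raw or plate-pattern-corrected value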
HSV replic up = increases HSV replication in cells. HSV replication augmentation in cells, fold increase. maximum fold increase. 220,000 compounds, 0.005% hits; in the data active means maximum fold increase above about 1.5; tested in PC3 cells
MIN6 prolif = induces beta-cell replication in MIN6 cells; MIN6 cells proliferation, ATPlite luminescence, 48 h; cells starved in 0.2% serum; 100% = growth in 10% serum; 330,000 compounds, 0.29% hits; proliferation, % at 10 µM; AID 2380;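 active means compounds whose signal lies at least 3.5 SD above the mean of all wells on their plate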
V-ATPase pHluor = yeast V-ATPase proton transport regulation by pHLuorin; response, % at 10 µM; 350,000 compounds, 0.37% hits; S. cerevisiae, pHLuorin cytosolic pH fluorescence; in the data active means response mostly above about 7.3%, no sharp cut-off; inactive means mostly below about 5.4%; further: actives read high
p-CIP stab down = compounds decreasing mouse p/CIP protein stability; Q05BA5; F442A p/CIP-EGFP cells, EGFP fluorescence, 16 h; decrease of EGFP signal, % at 10 µM; 290,000 compounds, 0.01% hits;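 active means EGFP signal decrease of at least 30% at 10 µM or well 3 SD below plate mean, unless failing retest; inactive means the rest, including hits failing retest or dose response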
Yeast superoxide = lowers age-related superoxide in aged yeast cells; S. cerevisiae aged cells, superoxide DHE fluorescence; stronger effect = lower value; 330,000 compounds, 0.18% hits; superoxide response (% of plate mean), % at 10 µM; AID 2690;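 active means superoxide response under a set limit, about three screen SD below normal, cut at about 65% in these data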;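 further: yeast aged for seven days with compound at 30 °C before DHE staining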
CR mimetic CP = yeast aging superoxide inhibition, cherry pick confirmation; shares compounds with Yeast superoxide; S. cerevisiae aging, superoxide DHE fluorescence; stronger effect = lower value; superoxide response (% of plate), % at 10 µM; 850 compounds, 1% hits; AID 434994;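 active means superoxide signal below 65% of the plate average of sample wells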;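 further: cells aged with compound for 7 days at 30 degrees C before staining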
DHE counter = compound alters DHE oxidation or fluorescence in yeast; shares compounds with Yeast superoxide; S. cerevisiae BY4741, flow cytometry; stronger effect = lower value; fluorescence response, % at 10 µM; 850 tested, under 10 active; AID 435000;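 active means fluorescence response below 15%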;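 further: lower means stronger quenching of DHE signal or ROS scavenging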
Hits are given with their value; n = inactive; x = not tested or not shown. Only some compounds are listed: those with a hit (about 1.4% of all), similar ones and a draw of the others.

SMILES	H9c2 protect	HSV replic up	MIN6 prolif	V-ATPase pHluor	p-CIP stab down	Yeast superoxide	CR mimetic CP	DHE counter
CCCCn1nc(NC(=O)c2cccs2)c2cc3ccccc3nc21	56	n	n	n	n	65	n	n
CCOC(=O)c1sc(=S)n(-c2ccc(Cl)cc2)c1C	n	n	n	n	n	n	x	x
COc1cc2c(cc1OC)CN(C(=O)/C=C/c1cc(OC)c(OC)c(OC)c1)CC2	n	x	n	n	n	63	n	n
O=C(Nc1nnc(-c2ccco2)o1)c1ccc(Cl)s1	n	x	n	n	n	n	x	x
Cc1cc(/C=N/NC(=O)C(O)(c2ccccc2)c2ccccc2)c(C)n1-c1ccc(C(=O)O)cc1	n	n	n	n	n	56	n	n
CC(C)CC(=O)Nc1ccc(C(=O)CN2CCC(C)CC2)cc1	n	n	n	n	n	n	x	x
Cc1nnc(SCc2nc3ccccc3s2)n1N	n	n	n	n	n	n	x	x
O=C1CC(N2CCN(S(=O)(=O)c3ccccc3F)CC2)C(=O)N1c1ccc(F)cc1F (configuration not stated)	n	x	n	n	x	65	n	n
NNC(=O)c1ccc(OCC2CC(c3ccc(Cl)cc3)=NO2)cc1 (configuration not stated)	n	n	n	n	n	n	x	x
NNC(=O)Cn1c2ccccc2c2ccccc21	n	n	n	n	n	n	n	n
O=C(O)/C(=C\c1cccc(OCc2ccccc2)c1)c1ccc(F)cc1	n	x	n	n	n	n	x	x
CCCCOC(=O)c1ccc(NC(=O)C(=O)NCc2ccncc2)cc1	n	n	n	n	n	n	x	x
O=C1CC(=C2c3ccccc3-c3ccccc32)C(=O)N1CCCCN1CCN(c2ccccc2)CC1	n	n	n	n	n	15	n	n
CCOc1ccc(C(=O)COC(=O)Cc2n[nH]c(=O)c3ccccc23)cc1	n	x	n	n	x	n	x	x
O=C1CCCN1S(=O)(=O)c1ccccc1	n	n	n	n	n	n	n	n
CCC(CC)NCc1ccc2c(c1)c1ccccc1n2CC	n	n	n	n	n	n	n	n
Cc1ccc2[nH]c(=O)c(CN(CCN3CCOCC3)C(=O)Nc3ccccc3F)cc2c1	n	n	x	n	n	x	x	x
CC(C)CCn1c2ccccc2c2cc(CC(N)=O)ccc21	n	n	n	n	n	n	n	n
CCN(c1ccccc1)S(=O)(=O)c1ccc(C(=O)Nc2nnc(C3CC3)o2)cc1	n	n	n	n	n	n	n	n
CCn1nc(C)c(CNC(=O)C2CCC(=O)N(Cc3ccc(Cl)cc3)C2)c1C (configuration not stated)	n	x	n	n	n	n	x	x
CCN(CC)CCCNc1nc2cc(OC)c(OC)cc2c2nc(-c3ccccc3)nn12	n	n	n	n	n	n	x	x
CN(c1ccccc1)S(=O)(=O)c1ccc(C(=O)Nc2nnc(C3CC3)o2)cc1	n	n	n	n	n	n	n	n
Fc1ccccc1Oc1nc(-c2ccncc2)nc2ccccc12	n	n	n	n	n	n	x	x
O=C(N/N=C/c1ccc(F)cc1)c1cc(-c2ccc3c(c2)OCO3)n[nH]1	n	n	n	n	n	64	n	n
COC(=O)c1ccc(NC(=O)CN2CCN(c3ccccc3)CC2)cc1	n	n	n	n	n	n	x	x
CCc1cccc(C)c1NC(=O)c1ccoc1C	n	n	n	n	n	64	n	n
CCCn1nc(NC(=O)c2cccs2)c2cc3ccccc3nc21	n	n	n	n	n	n	x	x
CC(=O)Nc1ccc(NS(=O)(=O)c2ccccc2)cc1	n	n	n	n	n	n	n	n
O=C(Cn1c(CO)nc2ccccc21)NCCc1ccc(F)cc1	n	n	n	n	n	n	x	x

Compound activity from PubChem.
